From PubChem BioAssay (NCATS)
Records with an inconclusive call do not appear. Unmarked numbers belong to inactive results. Activity calls are given as the source filed them. The call rests on the fitted dose curve; in most records, active means well fitted inhibition curve with a large enough effect; inconclusive means small, poorly fitted or top-dose-only effect; inactive means flat fitted curve, though single readings scatter.

biological target: Voltage-gated inwardly rectifying potassium channel KCNH2 (Homo sapiens) (UniProt Q12809); assay: qHTS Assay for Small Molecule Inhibitors of the Human hERG Channel Activity (AID 588834); conditions: U2OS BacMam hERG, FluxOR thallium flux fluorescence; series mostly up to 46.1 µM; activity change, negative = inhibition: at the top concentration;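 further: lower thallium flux fluorescence means stronger hERG block; nearly all actives have a fitted effect of over 50% in size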; on activity change, negative = inhibition: top concentration of the series differs between compounds
Summary of the method: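 Measured: FluxOR fluorescence after thallium stimulation in U2OS cells transduced with hERG by baculovirus. Compounds pre-incubated around 10 min; medium Opti-MEM with 2% FCS. AC50 from Hill equation.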
On the % scale 0 is the no-effect control and ±100 the full control effect; potency means the concentration at half of the fitted maximal effect.

Voltage-gated inwardly rectifying potassium channel KCNH2 (Homo sapiens), sequence (Q12809 whole entry, looked up): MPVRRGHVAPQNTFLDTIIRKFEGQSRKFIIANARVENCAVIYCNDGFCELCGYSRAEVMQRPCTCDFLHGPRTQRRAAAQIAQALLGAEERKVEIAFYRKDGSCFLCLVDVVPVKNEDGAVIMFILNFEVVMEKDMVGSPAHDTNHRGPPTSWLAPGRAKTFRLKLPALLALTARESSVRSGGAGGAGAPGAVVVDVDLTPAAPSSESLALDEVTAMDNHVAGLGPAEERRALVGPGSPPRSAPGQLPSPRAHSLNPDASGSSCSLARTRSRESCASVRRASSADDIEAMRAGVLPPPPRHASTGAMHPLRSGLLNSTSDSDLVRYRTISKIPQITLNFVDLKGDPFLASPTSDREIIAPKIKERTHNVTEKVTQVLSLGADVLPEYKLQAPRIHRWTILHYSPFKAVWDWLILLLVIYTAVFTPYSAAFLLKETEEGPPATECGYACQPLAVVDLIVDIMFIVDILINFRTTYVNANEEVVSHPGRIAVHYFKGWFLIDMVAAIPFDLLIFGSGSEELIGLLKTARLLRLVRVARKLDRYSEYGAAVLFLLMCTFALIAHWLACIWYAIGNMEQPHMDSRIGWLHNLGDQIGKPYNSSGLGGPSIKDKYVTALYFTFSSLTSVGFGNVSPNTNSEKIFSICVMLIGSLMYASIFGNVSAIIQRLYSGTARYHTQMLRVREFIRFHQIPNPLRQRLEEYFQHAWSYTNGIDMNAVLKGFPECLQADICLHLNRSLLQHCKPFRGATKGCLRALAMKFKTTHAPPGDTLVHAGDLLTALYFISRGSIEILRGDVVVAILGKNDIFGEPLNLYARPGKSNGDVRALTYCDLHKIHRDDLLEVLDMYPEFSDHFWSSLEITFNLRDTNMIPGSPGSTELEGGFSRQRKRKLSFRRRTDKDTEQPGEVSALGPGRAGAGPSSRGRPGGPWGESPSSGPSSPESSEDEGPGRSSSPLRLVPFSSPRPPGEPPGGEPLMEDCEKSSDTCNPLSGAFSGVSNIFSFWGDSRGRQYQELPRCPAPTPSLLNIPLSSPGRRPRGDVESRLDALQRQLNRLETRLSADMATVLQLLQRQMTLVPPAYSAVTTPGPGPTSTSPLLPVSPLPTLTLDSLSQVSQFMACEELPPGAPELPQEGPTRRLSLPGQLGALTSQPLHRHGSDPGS

SMILES	activity change, negative = inhibition	Potency
C[C@@H](O)[C@H](N)C(=O)O	-5.85%	–
O=c1[nH]cnc2c1ncn2[C@@H]1O[C@H](CO)[C@@H](O)[C@H]1O	0.539%	–
CS(=O)(=O)c1ccc([C@@H](O)[C@@H](CF)NC(=O)C(Cl)Cl)cc1	2.35% [at 20.6 µM]	–
O=c1cc(CO)occ1O	-1.35%	–
CC(=O)Oc1c(C)c(C)c2c(c1C)CC[C@@](C)(CCC[C@H](C)CCC[C@H](C)CCCC(C)C)O2	–	inactive
CN1CCOC(c2ccccc2)c2ccccc2C1 (configuration not stated)	-10.9% [at 20.6 µM]	–
O=C1Nc2ccc(Cl)cc2[C@@](C#CC2CC2)(C(F)(F)F)O1	-20.1%	–
c1ccc2c(CC3=NCCN3)cccc2c1	-15%	–
O=Cc1ccccc1C=O	0.111%	–
C[C@]12CC[C@@H]3c4ccc(O)cc4CC[C@H]3[C@@H]1CC[C@@H]2OC(=O)CCC1CCCC1	-24.8%	–
O=C(O)[C@H](O)c1ccccc1	6.4%	–
COC(=O)[C@H]1[C@H]2C[C@@H]3c4[nH]c5cc(OC)ccc5c4CCN3C[C@H]2C[C@@H](OC(=O)COc2ccc(OC)cc2)[C@@H]1OC	–	0.141 µM (active)
CCCCCCCCCCCCCCCCCCOCC(O)CO (configuration not stated)	-5.09%	–
N[C@@H](CSSC[C@H](N)C(=O)O)C(=O)O	12.1%	–
CCOC(CN1CCN(CC(C)C(=O)c2ccccc2)CC1)c1ccccc1 (configuration not stated)	–	12.6 µM (active)
CC(=O)Oc1ccc(C2(c3ccc(OC(C)=O)cc3)C(=O)Nc3ccccc32)cc1	–	inactive
C[C@@H]1CC[C@@]2(OC1)O[C@H]1C[C@H]3[C@@H]4CC[C@H]5C[C@@H](O)CC[C@]5(C)[C@H]4CC(=O)[C@]3(C)[C@H]1[C@@H]2C	12.2% [at 20.6 µM]	–
